MBD2 inh – blocks human MBD2 binding to methylated DNA; inhibition, % at 4.4 µM; TR-FRET, MBD2 binding to methylated oligonucleotide; 0.31% of 370,000 active; in the data active means inhibition above about 13%
UHRF1 binding – UHRF1 methyl-DNA binding inhibition. Q96T88. UHRF1 binding to methylated oligo, TR-FRET. inhibition, % at 4.4 µM. 0.75% of 370,000 active. AID 687016; in the data active means inhibition above about 21%;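 further: UHRF1 SRA domain binding a hemimethylated CpG hairpin DNA probe; 0% = median of test compound wells and 100% = reference inhibitor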
LEDGF integ inh – blocks HIV-1 LEDGF/p75-dependent DNA integration. TR-FRET IN-LEDGF/p75 DNA integration, Eu/Cy5. inhibition, % at 3.7 µM. 0.64% of 370,000 active. AID 743269;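 active means inhibition above the screen-wide mean plus 3 SD, cut at about 13% in these data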;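 further: signal is the Cy5 over europium emission ratio at 671 and 618 nm; 0% = plate median of compound wells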
Rin1 Abl inh – inhibitors of human Rin1-Abl protein interaction. P00519+Q13671. TR-FRET Rin1/Abl binding, biochemical. inhibition, % at 7.35 µM. 0.4% of 360,000 active; in the data active means inhibition above about 5%, passing the limit was not always enough
KLK7 zymogen act – activates the human kallikrein-7 zymogen | 0.9% of 370,000 active | purified proKLK7, EDANS-DABCYL substrate fluorescence; 100% is mature enzyme control, 0% vehicle | AID 652039 | activation, % at 7 µM | P49862;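 active means activation above the mean of all tested compounds plus 3 SD, computed per campaign excluding outliers beyond control limits, cut at about 13% in these data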
Target sequence (P49862 whole entry, looked up): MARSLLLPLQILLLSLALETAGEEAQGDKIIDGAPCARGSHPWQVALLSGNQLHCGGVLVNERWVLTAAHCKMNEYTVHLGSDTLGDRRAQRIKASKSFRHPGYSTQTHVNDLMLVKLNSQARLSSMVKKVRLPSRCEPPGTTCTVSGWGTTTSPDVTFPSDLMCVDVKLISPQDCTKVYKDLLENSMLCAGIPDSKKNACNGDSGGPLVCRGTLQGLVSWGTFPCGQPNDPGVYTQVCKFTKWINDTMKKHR
Neddyl block – inhibitors of human cullin neddylation | P61081+Q13564 | TR-FRET cullin neddylation, biochemical | calls only at 25 µM | 0.58% of 360,000 active | AID 651699; in the data active means inhibition above about 36%
IN multimer up – activates HIV-1 integrase multimerization in LEDGF counter-screen | shares compounds with LEDGF integ inh | TR-FRET HIV-1 integrase multimerization, biochemical | activation, % at 7.7 µM | 17% of 2,000 active | AID 1053131; in the data active means activation above about 8.9%
TR-FRET interf – TR-FRET optical interference, LEDGF/p75 integration counter-screen. inhibition, % at 7.7 µM. shares compounds with LEDGF integ inh. 2,000 tested, under 10 active. TR-FRET optical interference counterscreen, HIV-1 IN multimerization;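 active means inhibition above the mean over all tested compounds plus 3 SD, which no compound reached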;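 further: 0% = integrase with antibodies and DMSO and 100% = antibodies without integrase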
IN-LEDGF confirm – confirmation of HIV-1 LEDGF/p75-dependent integration inhibitors. shares compounds with LEDGF integ inh. TR-FRET LEDGF/p75-dependent HIV-1 integration, biochemical. inhibition, % at 3.7 µM. 36% of 2,000 active; in the data active means inhibition above about 14%
The depositor's hits bear a star; i = inactive; nt = not tested or not shown. Most compounds without a hit are left out; they make up all but 3.1% or so of the library.

SMILES	MBD2 inh	UHRF1 binding	LEDGF integ inh	Rin1 Abl inh	KLK7 zymogen act	Neddyl block	IN multimer up	TR-FRET interf	IN-LEDGF confirm
O=C(CN(Cc1ccccc1)C(=O)c1ccco1)NCc1ccc(F)cc1	0	1	1	2	0	i	nt	nt	nt
COc1ccc(CC(Cc2ccc(OC)c(OC)c2)NC=O)cc1OC	0	-1	16*	0	1	i	-2	11	-4
CN=C1S/C(=C/c2cc(C)n(-c3ccc(Cl)cc3F)c2C)C(=O)N1C	-2	-1	2	nt	nt	nt	nt	nt	nt
Cc1ccc(/C=[N+](\[O-])c2ccc(N(C)C)cc2)c2nsnc12	-7	0	14*	-4	0	i	10*	-38	11
CCOC(=O)C1CCN(C(=O)c2cc3ccc(OC)cc3[nH]2)CC1	4	0	-5	1	0	i	nt	nt	nt
CCn1c(SCC(=O)Nc2nccs2)nnc1-c1ccc(C)cc1	4	0	-2	9	0	i	nt	nt	nt
CCCc1ccccc1OCCNS(=O)(=O)c1cc2c(cc1C)OCC(=O)N2	-1	0	-3	2	1	i	nt	nt	nt
NC(=O)c1ccc(NC(=O)COC(=O)c2cc3c(s2)CCC3)cc1	7	12	2	-1	-1	i	nt	nt	nt
O=C(COC(=O)/C=C/c1cccc(F)c1)NC(=O)NC1CCCC1	2	1	3	2	0	i	nt	nt	nt
N#Cc1ccc(C(=O)N(Cc2ccccc2)c2ccccc2)cc1	-3	0	14*	0	0	i	-2	11	-4
Cc1cccc(C)c1NC(=O)Cn1cc(C=O)c2ccccc21	-1	0	-2	2	0	i	nt	nt	nt
CC(C)N1C(=O)S/C(=C\c2ccc(-c3ccc(Cl)c(C(=O)O)c3)o2)C1=O	0	37*	37*	-2	0	i	1	-4	5
O=C(O)c1cc(O)c2c(c1)C(=O)c1cc(O)cc(O)c1C2=O	-3	26*	20*	6	0	i	44*	-157	25*
NC(=O)c1ccsc1NC(=O)c1ccc(S(=O)(=O)N2CCCCC2)cc1	4	2	22*	-2	-112	i	-3	17	1
O=C(NCCN1CCC(n2c(=O)[nH]c3ccccc32)CC1)c1ccc(F)cc1	3	-4	0	nt	0	i	nt	nt	nt
COc1ccc(-c2csc(NC(=O)c3ccccc3F)c2C(=O)O)cc1	6	-1	15*	1	0	i	3	-11	10
CC1Cn2c(CCc3ccccc3)nnc2S1 (configuration not stated)	3	1	23*	5	0	i	0	-1	-6
C#CCNC(=O)C[C@@H]1C[C@@]2(C(=O)OCC)CCCC=C2N(Cc2ccccc2)C1=O	4	-1	19*	nt	1	i	-2	12	-1
CCNC(=S)Nc1ccc(Cl)cc1	0	5	0	-6	-1	i	nt	nt	nt
Cc1cc(=O)n(-c2ccc(O)cc2)[nH]1	-4	6	19*	3	0	i	1	-7	-5
c1ccc(-n2c(-c3ccncc3)nnc2-c2ccco2)cc1	-6	2	67*	0	1	i	-2	11	-4
COc1ccc(-c2nnc3c4ccccc4c(C)nn23)cc1S(=O)(=O)N1CCN(CCO)CC1	7	6	0	-5	0	i	nt	nt	nt
Cc1cc(C)nc(SCc2nnc(SCC(=O)Nc3nccs3)n2C)n1	-3	-1	-1	0	0	i	nt	nt	nt
COc1ccc(OC)c(Nc2cc3ccccc3c(=O)[nH]2)c1	-5	1	17*	2	-1	i	6	-20	65*
Cc1cccc(-c2ccc3[nH]c4c(c3c2)CCN2C[C@@H]([C@H](C)OC(=O)Nc3ccccc3C)[C@@H](N(C)C(=O)Nc3ccccc3C)C[C@@H]42)c1	2	0	56*	1	-1	i	2	-5	-5
SMILES	MBD2 inh	UHRF1 binding	LEDGF integ inh	Rin1 Abl inh	KLK7 zymogen act	Neddyl block	IN multimer up	TR-FRET interf	IN-LEDGF confirm
CCOC(=O)c1sc2nc(C)cc(C)c2c1N	-5	-2	-2	-6	6	nt	nt	nt	nt
COc1ccc(N2C(=NC(=O)C3CC3)SC3CS(=O)(=O)CC32)cc1Cl (configuration not stated)	2	1	0	-2	0	i	nt	nt	nt
C=CCn1c(NC(=O)c2ccccc2Cl)c(C#N)c2nc3ccccc3nc21	18*	13	30*	5	10	nt	-3	11	72*
CC(=O)N(C1=C(N2CCOCC2)C(=O)c2ccccc2C1=O)c1ccc(C(=O)O)cc1	-7	4	17*	-3	-9	i	2	-8	17*
COC(=O)C1=C(CS(=O)(=O)c2ccccc2)NC(=O)NC1c1ccc(OC)c(OC)c1 (configuration not stated)	-1	-4	-2	-3	0	i	nt	nt	nt
CC1=NN(c2ccc(C)cc2C)C(=O)C1C(c1ccccc1O)C1C(=O)N(c2ccc(C)cc2C)N=C1C (configuration not stated)	-3	14	29*	2	0	i	1	-5	-4
COc1ccc(C(C#N)CC(=O)c2ccc(OCc3ccccc3)c(OC)c2)cc1OC (configuration not stated)	1	3	60*	2	-1	i	-2	8	-5
Cc1ccccc1-n1nnnc1SCC(=O)NCC1CCCO1 (configuration not stated)	-1	1	0	-2	0	i	nt	nt	nt
Cc1cccc(C)c1-n1nnnc1-c1nc2ccccc2[nH]c1=O	3	1	4	nt	-41	i	nt	nt	nt
COc1cccc(Nc2nc(C(N)CC(C)C)cs2)n1 (configuration not stated)	0	-1	14*	-10	0	i	-1	3	5
COP(=O)(OC)C(=NNS(=O)(=O)c1ccc(C)cc1)c1ccccc1	6	2	27*	1	0	i	-1	5	0
CN(CC(=O)Nc1cc([N+](=O)[O-])ccc1Cl)Cc1ccc(Br)cc1	-12	-12	14*	-2	0	i	1	-3	-6
CC1=C(n2nnc([N+](=O)[O-])n2)C(c2cccnc2)C(C#N)=C(N)O1 (configuration not stated)	-2	2	30*	-2	0	i	2	-9	-2
Oc1ccc(NCc2ccccc2OCc2ccccc2F)cc1	-2	0	5	-1	2	i	nt	nt	nt

Screening results deposited in PubChem BioAssay by several laboratories.
